Inconclusive results are not listed. Calls of active or inactive are those of the source. The calls were made as follows: active = hit-call score of the fitted dose curve at least 0.9, where 1 is the maximum; inconclusive = response in the unintended direction; inactive = score below 0.9.

Sequence of Glyceraldehyde-3-phosphate dehydrogenase (Homo sapiens) (P04406 whole entry, looked up): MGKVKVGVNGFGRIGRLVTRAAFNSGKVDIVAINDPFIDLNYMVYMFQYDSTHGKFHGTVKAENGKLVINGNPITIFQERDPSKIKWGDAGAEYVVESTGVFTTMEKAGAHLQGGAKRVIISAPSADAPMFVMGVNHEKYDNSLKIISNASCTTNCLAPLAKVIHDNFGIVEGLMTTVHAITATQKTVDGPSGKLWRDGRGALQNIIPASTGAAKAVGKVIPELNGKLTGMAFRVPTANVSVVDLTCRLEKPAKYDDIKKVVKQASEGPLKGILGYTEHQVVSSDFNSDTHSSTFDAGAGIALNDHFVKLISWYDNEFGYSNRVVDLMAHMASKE

Read-out in this experiment: Glyceraldehyde-3-phosphate dehydrogenase (Homo sapiens) (UniProt P04406)
In words: CLD_GAPDH_48hr: CellzDirect (CLD) Gene Expression Assay for Baseline Control (Glyceraldehyde 3-phosphate dehydrogenase) at 48 hours (AID 2283706).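 Also: active means higher GAPDH mRNA than DMSO vehicle.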 As to the method: CLD_48hr is a cell-based, multiplexed-readout assay that uses hepatocyte, a human liver primary cell, with measurements taken at 48 hours after chemical dosing in a 96-well plate.CLD_GAPDH_48hr is one of 16 assay component(s) measured or calculated from the CLD_48hr assay. It is designed to make measurements of mRNA induction, a form of inducible reporter, as detected with chemiluminescence signals by Quantitative Nuclease Protection Assay (qNPA) technology.Data from the assay component CLD_GAPDH_48hr was analyzed at the endpoint, CLD_GAPDH_48hr, in the positive analysis fitting direction relative to DMSO as the negative control and baseline of activity. Using a type of inducible reporter, gain-of-signal activity can be used to understand changes in the reporter gene as they relate to the gene GAPDH. Furthermore, this assay endpoint can be referred to as a secondary readout, because this assay has produced multiple assay endpoints where this one serves a background control function. To generalize the intended target to other relatable targets, this assay endpoint is annotated to the background measurement intended target family, where subfamily is baseline control.
Human hepatocyte cultures were treated daily for two consecutive days with fresh dosing solutions containing appropriate concentrations of the 320 ToxCast chemicals (chemical identities were blinded to CellzDirect and other ToxCast collaborators), vehicle control (0.2% DMSO), and positive control inducers as summarized in Table 1. Due to the large number of treatment groups and chemicals examined, the ToxCast chemicals were divided into two groups (spanning two independent cultures of hepatocytes from separate donor preparations (Hu778: ToxCast plates 1 and 2; Hu776: ToxCast plates 3 and 4). Each preparation of human hepatocyte cultures was treated with respective vehicle control, medium only control, set of six positive controls/reference chemicals for the five hepatic receptor pathways, and a subset of eight of the ToxCast chemicals (indoxacarb, pyrithiobac-sodium, norflurazon, cyhalofop-butyl, methomyl, thiram, acetochlor, and propiconazole). These replicate data, coupled with internal replicates designed within the blinded ToxCast chemical library, provided additional data to evaluate interindividual differences between hepatocyte preparations and their potential impact on chemical profiles.Cell morphology and integrity were evaluated using phase-contrast microscopy as an indicator of hepatocyte cell health (Tyson & Green, 1987). Cultures for each treatment group (i.e., media, vehicle [0.2% DMSO], positive control inducers [multiple concentrations], and the ToxCast chemicals [multiple concentrations]) were observed and cell morphology was assessed relative to vehicle control cultures at each harvest time point (0, 6, 24, or 48 h). […] Images were evaluated at the conclusion of the study to assess changes in cell integrity and account for the effects of chemical exposure on uncharacteristic changes in concentration-dependent gene expression profiles. The results from these determinations of apparent cytotoxicity were annotated (yes/no) alongside the corresponding qNPA data for reference.At the conclusion of each treatment period, hepatocyte cultures (96-well) were washed with 1 volume of HBSS, lysed by addition of 25 ul ArrayPlate lysis buffer (HTG, Tucson, AZ), and 70 ul/well of Denaturation Oil, denatured by incubation at 95C for 10 min, and frozen at approximately -70C until analysis by nuclease protection assay (qNPA) (Roberts et al., 2007). For qNPA analysis, cell lysates were thawed at 50C for approximately 30 min, qNPA probes were added, and samples were incubated at 95C for 10 min to begin the detection process by denaturing the target RNA, dissociating the duplexes and secondary structure hybridization. At the conclusion of the hybridization period, S1 nuclease reagent was added to each sample to digest all nonprotected nucleotides at 50C for 60-90 min. […]
With `COC(=O)c1ccccc1C(=O)O`, the result was inactive.

With `COC(=O)c1ccc(I)cc1S(=O)(=O)NC(=O)Nc1nc(C)nc(OC)n1`, the compound was classed as inactive.

On to `CCCCOC(=O)C(C)Oc1ccc(Oc2ccc(C(F)(F)F)cn2)cc1` (stereo not drawn), for which the call was inactive.

On to `CCOC(=O)C(C)Oc1ccc(Oc2nc3ccc(Cl)cc3o2)cc1` (stereo not drawn), for which the compound was called inactive.

For `OB(O)O`, the call was inactive.

As to `Cc1nn(C)c(Oc2ccccc2)c1C=NOCc1ccc(C(=O)OC(C)(C)C)cc1`, the result was inactive.

Take `COC(=O)c1cccc(C)c1S(=O)(=O)NC(=O)Nc1nc(OCC(F)(F)F)nc(N(C)C)n1`: the result was inactive.

As to `Oc1ccc(C(c2ccc(O)cc2)C(Cl)(Cl)Cl)cc1`, the outcome was inactive.

Regarding `CC(C)(c1ccc(O)cc1)c1ccc(O)cc1`, the outcome was inactive.

With `CCOC(=O)[C@H](C)Oc1ccc(Oc2nc3ccc(Cl)cc3o2)cc1`, the call was inactive.

For the compound `CCCOC(=O)c1ccc(C(=O)OCCC)nc1`, the outcome was inactive.

As for `N#CSCSc1nc2ccccc2s1`, the call was inactive.

As for `CCNc1nc(N)nc(Cl)n1`, the outcome was inactive.

As to `CCCOC(=O)NCCCN(C)C`, the compound was called inactive.

In the case of `C#CCOC(=O)[C@@H](C)Oc1ccc(Oc2ncc(Cl)cc2F)cc1`, the compound was called inactive.

Turning to `CCCCCCC(C)OC(=O)COc1nc(F)c(Cl)c(N)c1Cl` (stereo not drawn), the call was inactive.

In the case of `S=C(S)NCCNC(=S)S.[Mn+2].[S-]C([S-])=NCCN=C([S-])[S-].[Zn+2]`, the call was inactive.

As for `CCCN(CCC)C(=O)SCC`, the result was inactive.

Take `O=C(O)C1(C(=O)Nc2ccc(Cl)cc2Cl)CC1`: the call was inactive.

For the compound `CCSC(=O)N(CC(C)C)CC(C)C`, the outcome was inactive.

With `COC(=O)c1c(Cl)nn(C)c1S(=O)(=O)NC(=O)Nc1nc(OC)cc(OC)n1`, the outcome was inactive.

For the compound `CCN(CC)C(=O)c1cccc(C)c1`, the compound was called inactive.

Regarding `COCCO`, the result was inactive.

Regarding `CCCCCOC(=O)COc1cc(N2C(=O)C3=C(CCCC3)C2=O)c(F)cc1Cl`, the outcome was inactive.

Take `COC(=O)c1ccc(CNS(C)(=O)=O)cc1S(=O)(=O)NC(=O)Nc1nc(OC)cc(OC)n1`: the compound was called inactive.

Consider `COc1nc(C)nc(NC(=O)NS(=O)(=O)c2ccccc2OCCCl)n1`, for which the result was inactive.

For the compound `CCCCC(CC)COC(=O)c1ccccc1C(=O)O` (stereo not drawn), the outcome was inactive.

As for `CCC(C)OC(=O)N1CCCCC1CCO` (stereo not drawn), the compound was classed as inactive.

Consider `CCOC(=O)COc1cc(-n2ncc(C(F)(F)F)c(C)c2=O)c(F)cc1Cl`, for which the outcome was inactive.

As for `S=C([S-])NCCNC(=S)[S-].[Mn+2]`, the outcome was inactive.

`CCC(O)=C1C(=O)CC(C(=O)O)CC1=O` (stereo not drawn): the compound was classed as inactive.

As to `C=CCOC(Cn1ccnc1)c1ccc(Cl)cc1Cl` (stereo not drawn), the outcome was inactive.

Consider `CC1(C)C(C=C(Cl)Cl)C1C(=O)OCc1cccc(Oc2ccccc2)c1` (stereo not drawn), for which the compound was called inactive.

Values taken from PubChem BioAssay (EPA / NIEHS).
